Shown are actives, neighbours in structure and some others; about 5.4% of the full set was active somewhere.
Vaccinia mCherry: inhibitors of vaccinia virus infection (mCherry reporter signal). Vaccinia virus mCherry reporter infection, fluorescence. Potency, µM (doses to about 36.5 µM), for the others: at the highest dose activity change, negative = inhibition, usual class: inhibitors. 310,000 compounds, 0.63% hits; calls by dose curve; tested in A549 cells; further: nearly all actives have a fitted effect of over 35% in size
LASV entry inh: blocks Lassa virus binding to or entry into cells; Lassa virus pseudotype entry inhibition, cell reporter; Potency, µM (titrated, usually from 37.9 µM), for inactives: at the highest dose activity change, negative = inhibition, most hits filed as inhibitors; 300,000 compounds, 1.2% hits; AID 540256; calls by dose curve; tested in HEK293 cells; further: nearly all actives have a fitted effect of over 50% in size
MARV entry inh: Marburg virus entry inhibition; 300,000 compounds, 1.8% hits; Potency, µM (doses to about 37.8 µM), without a hit: at the highest dose activity change, negative = inhibition, most hits filed as inhibitors; Marburg virus pseudotyped entry inhibition, cell reporter; calls by dose curve; tested in HEK293 cells
Sm TGR inh: blocks Schistosoma mansoni thioredoxin glutathione reductase | 360,000 compounds, 3% hits | purified TGR, DTNB reduction, TNB absorbance 405 nm | Q962Y6 | Potency, µM (titrated, usually from 114 µM), without a hit: top-dose activity change, negative = inhibition, most hits filed as inhibitors; active means well fitted inhibition curve with a large enough effect; inconclusive means small, poorly fitted or top-dose-only effect; inactive means no such curve, though single readings can be large or run the other way; further: nearly all actives have a fitted effect of over 60% in size
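Kinetic colorimetric format: TGR-catalysed, NADPH-driven DTNB reduction monitored via TNB absorbance. Enzyme dispensed at 20 nM; compound exposure 15 min at room temperature before reaction start.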
VACV Venus inh: inhibitors of vaccinia virus (Venus reporter); Vaccinia virus Venus reporter expression, fluorescence; Potency, µM (top dose mostly 36.5 µM), without a hit: at the highest dose activity change, negative = inhibition, hits mostly inhibitors; 330,000 compounds, 0.46% hits; AID 720580; calls by dose curve; tested in A549 cells; further: nearly all actives have a fitted effect of over 30% in size
FMDV antiviral: antivirals against foot and mouth disease virus; FMDV antiviral cell-based qHTS; Potency, µM (top dose mostly 57.9 µM), for inactives: at the highest dose activity change, negative = inhibition, hits mostly inhibitors; 410,000 compounds, 1.2% hits; calls by dose curve; tested in HEK293T cells; further: read-out not given here; nearly all actives have a fitted effect of over 45% in size
The depositor's hits bear a star; i = inactive; ? = inconclusive; · = no result given; ! = not confirmed by another sample; [ ] = another dose, or the depositor's remark. On the % scale 0 is the no-effect control and ±100 the full control effect; potency means the concentration at half of the fitted maximal effect.

SMILES	Vaccinia mCherry	LASV entry inh	MARV entry inh	Sm TGR inh	VACV Venus inh	FMDV antiviral
CN1C(=O)/C(=C/c2ccccc2Cl)Sc2ccc(C(=O)NCc3cccnc3)cc21	-10%	?	?	7%	-22%	40µM*
Cc1onc(-c2ccccc2Cl)c1C(=O)Nc1ccccc1C(=O)NC(C)C	-15%	?	9.2µM*	1%	-22%	·
CC(C)CCNC(=O)c1ccc2c(c1)N(Cc1ccccc1F)C(=O)c1ccccc1S2(=O)=O	-7%	-20%[46.1 µM]	-22%[46.1 µM]	4%	-15%	27%
COc1cccc([C@H]2/C(=C(\O)c3cnn(-c4ccccc4)c3C)C(=O)C(=O)N2CCN(C)C)c1	·	·	0%	·	·	·
CCCSc1nc2c(cnn2-c2ccccc2)c(=O)[nH]1	i	·	·	-4%	-12%	-19%
CCc1nc2c(OCC3COc4ccccc4O3)cccn2c1N(C)C(=O)c1cccc(OC)c1 (centres undefined)	-1%	·	·	·	-2%	-27%
Cc1ccc(C2C=C(c3ccccc3)Nc3nc(NS(=O)(=O)c4ccccc4)nn32)cc1 (centres undefined)	-22%[7.34 µM]	-11%[46.1 µM]	?	35µM*	-18%[7.34 µM]	-10%
CCN1C(=O)/C(=C\c2nc3ccccc3c(=O)n2-c2ccccc2)c2ccccc21	-26%	?	?	1%	-9%	14µM*
Cn1c(SCC(=O)N2CCN(c3ccccc3)CC2)nnc1-c1c[nH]c2ccccc12	-24%	·	·	-2%	?	18µM*
CC(=O)Oc1ccc(N2C(=O)CCC2=O)cc1	-5%	?	1%	2%	-10%	-3%
CCOC(=O)N1CCc2c(sc3c2c(=O)n(Cc2ccccc2)c(=O)n3Cc2ccccc2Cl)C1	-29%	3%[46.1 µM]	4%[46.1 µM]	2%	-22%	?
Cc1ccc(NNC(=O)c2ccno2)c(C)c1	-14%	?	8.9µM*	-33%	-11%	-10%
Cc1ccc(NC(=O)C(=O)NCC(c2ccc3c(c2)OCO3)N2CCN(C)CC2)c(C)c1 (centres undefined)	-10%	6%[46.1 µM]	·	0%	-10%	-6%
O=C1NC(=O)N(c2ccccc2)C(=O)/C1=C/c1coc2ccc(O)cc2c1=O	·	·	·	0%	·	?
COc1ccc(OC)c(S(=O)(=O)N2CCC(c3ccncc3)CC2)c1	-7%	9%[46.1 µM]	·	-9%	-18%	0%
CCCCN(CC)CCNC(=O)c1cc2c(-c3ccc(Cl)cc3)nn(C)c2s1	10µM*	?	3.5µM*	13%	?	3%
COc1cccc2sc(N3CCN(C(=O)c4ccc([N+](=O)[O-])o4)CC3)nc12	8.9µM*	?	-29%	?	13µM*	?
Cc1nn(-c2ccccc2)c2c1N(CC(=O)N1CCN(c3ccc(F)cc3)CC1)C(=O)CS2	-8%	-11%[46.1 µM]	·	3%	-3%	-3%
COC(=O)[C@@]1(C=C[C@@H](C)[C@H](OC)c2ccccc2Br)[C@@H]2OCCC[C@@H]21	·	·	-4%[14.2 µM]	·	·	·
COc1ccc(Cn2c(=O)[nH]c3cc(C(=O)N4CCN(c5ccccc5F)CC4)ccc3c2=O)cc1	-6%	·	-1%[46.1 µM]	-1%	0%	-10%
COc1ccc(NS(=O)(=O)c2ccc(N/N=C(\C)c3ccncc3)c([N+](=O)[O-])c2)cc1	?	12µM*	6.3µM*	-6%	?	-13%
CCOCCc1nn2c(=O)cc(COC(=O)c3ccccc3NC(=O)C3CCCCC3)nc2s1	-12%	11%[46.1 µM]	·	2%	-18%	?
CCOC(=O)c1c(-n2c(C)cc(/C=C3/C(=O)NC(=O)N(CC)C3=O)c2C)sc2c1CCCC2	-10%	-23%	-5%	·	0%	?
N#Cc1c(SCC(=O)Nc2nccs2)sc2c(O)cc(=O)[nH]c12	-14%	?	26%[46.1 µM]	50µM*	-5%	29%
C#CCN1C(=O)[C@@]2(CC(C)=CC[C@@H](C)O2)c2ccccc21	·	·	16%[14.2 µM]	·	·	·
COc1cc(C(=O)N2CCN(c3ncnc4sc(C)c(C)c34)CC2)cc(OC)c1OC	?	?	?	31%	?	11µM*
